# Measurements from PubChem BioAssay (Tox21).
# Unmarked numbers belong to inactive results. Records with an inconclusive call do not appear. Where a call stands in place of a potency, no number is given. The source made the active and inactive calls. Unless noted, the call rests on the fitted dose curve; in most records, active means well fitted curve in the direction sought with a large enough effect in the repeat runs; inconclusive means weak or mixed curves; inactive means no such curve, though single readings can be large; an effect the other way counts as inactive or inconclusive.
# What was measured:
# [1] = qHTS assay to identify small molecule antagonists of the androgen receptor (AR) signaling pathway using the MDA cell line in the presence of 0.5 nM R1881 - cell viability counter screen (AID 1259242); further: nearly all actives have a fitted effect of over 45% in size
# Outline: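 Human breast carcinoma MDA-kb2 cells, cultured without CO2, receive compounds alongside 0.5 nM (final) R1881 agonist. After 16 hr at 37C, viability is taken as live-cell protease signal.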
# [2] = molecular target: Estrogen receptor (Homo sapiens) (UniProt P03372); assay: qHTS assay to identify small molecule antagonists of the estrogen receptor alpha (ER-alpha) signaling pathway using the BG1 cell line in the presence of 0.1 nM 17-beta-estradiol (AID 1259244); further: nearly all actives have a fitted effect of over 50% in size
# Outline: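 Seeding of stripped-serum-adapted VM7Luc4E2 cells, 24 h attachment, compound transfer, then 0.1 nM final 17beta-estradiol; after 22 h incubation, ONE-Glo reagent and luminescence reading.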
# [3] = qHTS assay to identify small molecule HDAC inhibitors (AID 1259364); further: potency means the concentration at half of the fitted maximal effect;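 further: wild-type HCT-116 cells with endogenous class I/II HDAC activity; nearly all actives have a fitted effect of over 45% in size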
# Outline: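 After a 2 hr compound incubation (37C, 5% CO2), HCT-116 cells seeded at 1,500/well the day before received HDAC-Glo reagent; signal read as luminescence after 30 min at room temperature.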
# [4] = qHTS assay to identify small molecule HDAC inhibitors - cell viability counter screen (AID 1259365); further: series mostly up to about 92 µM; nearly all actives have a fitted effect of over 50% in size
# Outline: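 CellTiter-Glo luminescence (30 min, room temperature) reported viability after a 2 h compound exposure at 37 C. Cells: wild-type HCT-116, 1,500 per well, seeded the night before.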
# [5] = qHTS assay to identify small molecule agonists of the sonic hedgehog signaling (Shh) pathway - cell viability counter screen (AID 1259366); further: nearly all actives have a fitted effect of over 50% in size
# Outline: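 Cytotoxicity counter screen: CellTiter-Fluor reagent added after 23 h compound exposure, then 1 h at 37C and fluorescence read. Cells were 3T3 Gli1-Luc, seeded 2,000 per well and dosed 4 h post-plating.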
# [6] = qHTS assay to identify small molecule antagonists of the sonic hedgehog signaling (Shh) pathway - cell viability counter screen (AID 1259367); further: nearly all actives have a fitted effect of over 55% in size
# Outline: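 Viability was read by CellTiter-Fluor fluorescence in the same wells, reagent added 23 hr into compound treatment and incubated 1 hr at 37C. The 3T3 Gli1-Luc reporter cells (2,000/well) received conditioned medium after compound and ran 24 hr.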
# [7] = qHTS assay to identify small molecule agonists of the sonic hedgehog signaling (Shh) pathway (AID 1259368; calls by dose curve;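 further: NIH/3T3-derived 3T3Gli1-Luc cells carrying a stable Gli1-driven firefly luciferase reporter; series mostly up to about 92 µM; nearly all actives have a fitted effect of over 15% in size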)
# Outline: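 Stable NIH/3T3 Gli1-Luc reporter clone; 24 hr cpd exposure after a 4 hr settling period; luminescence endpoint.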
# [8] = molecular target: Estrogen receptor beta (Homo sapiens) (UniProt Q92731); assay: qHTS assay to identify small molecule agonists of the estrogen receptor beta (ER-beta) signaling pathway (AID 1259377; active means well fitted activation curve with a large enough effect in the signal ratio in the repeat runs, not every such curve was filed as active; the % refers to the signal ratio)
# Outline: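 Ratiometric beta-lactamase FRET read-out came after 2 h substrate loading at room temperature. It followed 16 h compound treatment at 37C of GripTite HEK293T cells carrying a UAS-bla reporter, plated in 2% charcoal-stripped FBS medium.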
# [9] = qHTS assay to identify small molecule agonists of the estrogen receptor beta (ER-beta) signaling pathway - cell viability counter screen (AID 1259380); further: nearly all actives have a fitted effect of over 30% in size; further: potency means the concentration at half of the fitted maximal effect
# Outline: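 In this qHTS counter screen, HEK293T cells carrying an ER-beta/UAS beta-lactamase reporter, grown in 2% charcoal-stripped FBS, received compound for 16 hr; ATP-based CellTiter-Glo luminescence was then read after 30 min at room temperature.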
# [10] = qHTS assay to identify small molecule antagonists of the estrogen receptor beta (ER-beta) signaling pathway - cell viability counter screen (AID 1259382); further: nearly all actives have a fitted effect of over 55% in size; further: potency means the concentration at half of the fitted maximal effect
# Outline: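 HEK293T ER-beta-UAS-bla, 2% charcoal-stripped FBS; compounds + 1nM E2 16 hr 37C; CellTiter-Glo luminescence, 30 min RT.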
# [11] = molecular target: Estrogen receptor (Homo sapiens) (UniProt P03372); assay: qHTS assay to identify small molecule agonists of the estrogen receptor alpha (ER-alpha) signaling pathway in the presence of an antagonist (AID 1259383; calls by dose curve; further: top concentration of the series differs between compounds; nearly all actives have a fitted effect of over 15% in size)
# Outline: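 ER-alpha agonism measured under antagonist challenge: 10.0nM ICI-182,780 (final) plus compound, 15 concentrations, 22hr, VM7Luc4E2 ERE-luciferase cells. Read by luminescence.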
# [12] = qHTS assay to identify small molecule agonists or antagonists of the thyroid stimulating hormone receptor (TSHR) signaling pathway - wild type cell line counter screen (AID 1259384; calls by dose curve)
# Outline: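 Counter screen in untransfected Hek293: compounds (15-point titration, triplicate) plus phosphodiesterase inhibitor Ro20-1724 added after 18 h plating; 30 min RT. Intracellular cAMP via competitive d2/cryptate immunoassay, 1 h incubation.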
# [13] = qHTS assay to identify small molecule agonists of the estrogen receptor alpha (ER-alpha) signaling pathway in the presence of an antagonist - cell viability counter screen (AID 1259386);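 further: series mostly up to about 92 µM; cells exposed to compounds for 22 h at 37 °C before the viability read; nearly all actives have a fitted effect of over 30% in size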
# Outline: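 Steps: 5-day stripped-FBS culture; seed and incubate 24hr; add ICI-182,780 (10.0nM final); pin 15-point compound titration; incubate 22hr at 37C; add CellTiter-Fluor at 21hr; read fluorescence.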
# [14] = qHTS assay to identify small molecule antagonists of the sonic hedgehog signaling (Shh) pathway (AID 1259369; calls by dose curve; further: nearly all actives have a fitted effect of over 45% in size; further: potency means the concentration at half of the fitted maximal effect)
# Outline: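 Gli1 transcriptional reporter (firefly Luc) in NIH/3T3 background, conditioned-medium activated. 24hr exposure, luminescence endpoint.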
# [15] = molecular target: Estrogen receptor beta (Homo sapiens) (UniProt Q92731); assay: qHTS assay to identify small molecule antagonists of the estrogen receptor beta (ER-beta) signaling pathway (AID 1259378; active means well fitted inhibition curve with a large enough effect in the signal ratio in the repeat runs, not every such curve was filed as active; the % refers to the signal ratio)
# Outline: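 Antagonist mode: compounds added to beta-lactamase reporter HEK293T ER-beta-UAS cells stimulated with E2 (1nM final), 16 hr at 37C. LiveBLAzer B/G FRET substrate, 2 hours room temperature, fluorescence read-out.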
# [16] = qHTS assay to identify small molecule agonists of the androgen receptor (AR) signaling pathway in the presence of an antagonist - cell viability counter screen (AID 1259379);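 further: MDA-kb2 human breast cancer cells carrying an MMTV luciferase reporter; series mostly up to about 92 µM; nearly all actives have a fitted effect of over 25% in size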
# Outline: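 Counter screen for cell viability run in parallel with the AR agonist-mode luciferase assay. MDA-kb2 cells were co-treated with nilutamide (3.0uM final) and compounds, then incubated 16 hr at 37C, and CellTiter-Fluor fluorescence was measured.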
# [17] = molecular target: Thyrotropin receptor (Homo sapiens) (UniProt P16473); assay: qHTS assay to identify small molecule antagonists of the thyroid stimulating hormone receptor (TSHR) signaling pathway (AID 1259385; calls by dose curve; further: nearly all actives have a fitted effect of over 20% in size)
# Outline: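 Antagonist mode: compound-treated TSHR-expressing HEK293 cells were stimulated with 1.5 ng/mL TSH (final) in presence of Ro20-1724 for 30 min at RT. HTRF cAMP detection after 1 h; each compound tested at 15 concentrations, triplicate.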
# [18] = qHTS assay to identify small molecule phospholipidosis (PLD) inducers (AID 1259344; active means well fitted curve in the direction sought with a large enough effect; an effect the other way counts as inactive or inconclusive)
# Outline: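 Phospholipid accumulation was scored by imaging: fixed, Hoechst-counterstained HepG2 cells stained with LipidTOX Red after 24 h compound exposure at 37 C. Read-outs were pit count and pit intensity per well or per cell, with amiodarone and DMSO controls.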
# Thyrotropin receptor (Homo sapiens), sequence (P16473 whole entry, looked up): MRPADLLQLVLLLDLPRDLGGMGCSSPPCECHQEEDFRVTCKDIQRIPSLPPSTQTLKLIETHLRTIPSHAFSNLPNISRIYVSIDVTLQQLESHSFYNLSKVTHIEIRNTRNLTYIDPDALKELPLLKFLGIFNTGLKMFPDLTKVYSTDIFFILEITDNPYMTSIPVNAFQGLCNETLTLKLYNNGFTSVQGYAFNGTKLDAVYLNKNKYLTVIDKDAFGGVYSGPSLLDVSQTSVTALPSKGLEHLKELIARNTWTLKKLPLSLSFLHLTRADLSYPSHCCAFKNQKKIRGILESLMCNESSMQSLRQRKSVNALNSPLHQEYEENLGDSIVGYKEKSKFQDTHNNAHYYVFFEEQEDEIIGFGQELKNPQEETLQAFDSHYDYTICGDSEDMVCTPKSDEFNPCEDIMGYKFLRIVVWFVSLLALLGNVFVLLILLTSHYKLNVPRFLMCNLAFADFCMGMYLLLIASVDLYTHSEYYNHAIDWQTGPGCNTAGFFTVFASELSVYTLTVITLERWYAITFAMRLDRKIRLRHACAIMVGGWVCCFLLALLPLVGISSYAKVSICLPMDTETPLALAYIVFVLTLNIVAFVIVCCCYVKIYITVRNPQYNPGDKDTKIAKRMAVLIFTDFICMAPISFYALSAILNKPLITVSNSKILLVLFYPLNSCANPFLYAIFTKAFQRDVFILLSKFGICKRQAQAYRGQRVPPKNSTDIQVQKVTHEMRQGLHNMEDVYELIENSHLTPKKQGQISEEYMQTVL
# Estrogen receptor (Homo sapiens), sequence (P03372 whole entry, looked up): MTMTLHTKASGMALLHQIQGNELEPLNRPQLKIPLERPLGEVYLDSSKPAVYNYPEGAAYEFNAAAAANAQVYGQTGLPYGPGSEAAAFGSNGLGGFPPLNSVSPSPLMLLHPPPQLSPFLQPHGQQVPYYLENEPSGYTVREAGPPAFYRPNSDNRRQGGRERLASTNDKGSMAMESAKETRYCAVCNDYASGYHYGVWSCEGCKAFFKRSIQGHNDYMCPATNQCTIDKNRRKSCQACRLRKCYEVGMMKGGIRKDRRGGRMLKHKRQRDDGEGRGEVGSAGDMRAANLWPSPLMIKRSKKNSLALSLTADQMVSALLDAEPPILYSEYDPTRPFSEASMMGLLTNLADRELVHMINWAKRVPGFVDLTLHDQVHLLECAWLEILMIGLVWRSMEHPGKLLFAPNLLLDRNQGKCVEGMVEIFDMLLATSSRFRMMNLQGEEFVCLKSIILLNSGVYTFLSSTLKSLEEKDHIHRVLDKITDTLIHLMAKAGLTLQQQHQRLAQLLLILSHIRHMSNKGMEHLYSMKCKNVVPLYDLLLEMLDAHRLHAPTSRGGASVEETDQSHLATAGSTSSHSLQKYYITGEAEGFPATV
# Estrogen receptor beta (Homo sapiens), sequence (Q92731 whole entry, looked up): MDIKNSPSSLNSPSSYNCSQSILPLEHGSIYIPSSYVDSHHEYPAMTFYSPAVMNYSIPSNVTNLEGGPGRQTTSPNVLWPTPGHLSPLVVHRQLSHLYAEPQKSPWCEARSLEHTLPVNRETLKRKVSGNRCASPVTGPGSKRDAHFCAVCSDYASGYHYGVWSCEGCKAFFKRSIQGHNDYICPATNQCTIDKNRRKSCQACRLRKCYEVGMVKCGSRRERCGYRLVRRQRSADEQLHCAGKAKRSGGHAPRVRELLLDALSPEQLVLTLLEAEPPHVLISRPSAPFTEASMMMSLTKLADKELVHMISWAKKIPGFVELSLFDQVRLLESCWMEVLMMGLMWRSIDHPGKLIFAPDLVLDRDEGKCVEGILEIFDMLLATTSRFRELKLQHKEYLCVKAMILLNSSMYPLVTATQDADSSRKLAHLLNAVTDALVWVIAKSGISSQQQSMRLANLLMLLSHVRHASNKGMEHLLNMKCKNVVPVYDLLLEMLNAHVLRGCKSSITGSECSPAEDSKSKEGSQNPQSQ
SMILES,Potency [1],Potency [2],Potency [3],Potency [4],Potency [5],Potency [6],Potency [7],Potency [8],Potency [9],Potency [10],Potency [11],outcome [12],Potency [13],Potency [14],Potency [15],Potency [16],Potency [17],Potency [18]
CC(C)(C)c1csc(-c2cc3cc(OCc4ccccc4CC(=O)O)ccc3o2)n1,inactive,inactive,inactive,inactive,inactive,inactive,inactive,inactive,4.86 µM (active),27.3 µM (active),inactive,inactive,inactive,,,,,
CC(C)(C)C1CCC(=O)CC1,inactive,inactive,inactive,inactive,inactive,,inactive,inactive,inactive,inactive,inactive,inactive,,30.6 µM (active),inactive,inactive,inactive,
COC(=O)c1ccccc1OC,inactive,inactive,,inactive,inactive,inactive,inactive,inactive,inactive,inactive,inactive,inactive,,inactive,inactive,inactive,inactive,
Cc1c(C)c([N+](=O)[O-])c(C(C)(C)C)c([N+](=O)[O-])c1C,inactive,inactive,,inactive,inactive,inactive,inactive,inactive,inactive,inactive,inactive,inactive,inactive,inactive,,inactive,inactive,
CCCCCCC1CCCC(=O)O1 (configuration not stated),inactive,,inactive,inactive,inactive,inactive,,,,inactive,,inactive,inactive,inactive,,inactive,inactive,
CN(C)C(=O)COC(=O)Cc1ccc(OC(=O)c2ccc(N=C(N)N)cc2)cc1,inactive,,0.0376 µM (active),inactive,inactive,inactive,inactive,inactive,inactive,inactive,,inactive,,inactive,,inactive,inactive,inactive
CCCCOC(=O)CC,inactive,,inactive,inactive,inactive,inactive,inactive,inactive,inactive,inactive,,inactive,inactive,,inactive,inactive,inactive,
